The campaign covered roughly 1,400 compounds. About 350 (25%) were called active. Inconclusive results (about 2%) are left out. The list is a sample of the results. Results with a measured potency or affinity are listed apart. A number with no mark means an inactive call. No rule for the calls is given here.

A short description of this test: C. difficile growth inhibition, confirmation, 4-point retest (AID 1224921).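 Also: plate controls were DMSO wells for no effect and levofloxacin 16 µg/mL wells for full effect.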 Particulars: Clostridioides difficile clinical isolate growth, OD600, 24 h, active compounds read low; at 30 µM unless noted.
For the compound `C[C@H]1CN([C@@H](C)CO)S(=O)(=O)c2ccc(/C=C/c3ccccc3)cc2O[C@H]1CN(C)C(=O)NC1CCCCC1`, the max activity is 52.4%.

On to `COCC(=O)Nc1ccc2c(c1)OC[C@@H](C)N(Cc1ccccc1OC)C[C@@H](C)[C@H](OC)CN(C)C2=O`, for which the max activity is -8.61% [at 7.5 µM].

Take `CC(C)COC(=O)N(C)C[C@@H]1OCc2ccccc2-c2c(n(C)c3ccccc23)C(=O)N([C@@H](C)CO)C[C@@H]1C`: the max activity is -18.1% [at 8 µM].

For `CCC(=O)Nc1ccc2c(c1)C(=O)N(C)C[C@@H](OC)[C@@H](C)CN(Cc1cncnc1)[C@@H](C)CO2`, the max activity was -7.99% [at 0.5 µM].

As to `C[C@@H]1CN([C@@H](C)CO)C(=O)Cc2cc(NS(C)(=O)=O)ccc2O[C@@H]1CN(C)Cc1ccc(Oc2ccccc2)cc1`, the max activity is 36.1% [at 35 µM].

Turning to `C[C@H](CO)N1C[C@H](C)[C@@H](CN(C)Cc2ccncc2)Oc2cc(-c3ccccc3)ccc2S1(=O)=O`, the max activity is 23.5%.

With `C[C@@H]1CCCCO[C@H](CN(C)CC2CCCCC2)[C@H](C)CN([C@@H](C)CO)C(=O)c2cc(NC(=O)Nc3ccc(F)cc3)ccc2O1`, the max activity is 11.6%.

As for `C[C@@H]1CCCCO[C@H](CN(C)CC2CCCCC2)[C@H](C)CN([C@@H](C)CO)C(=O)c2cc(NC(=O)Nc3ccccc3)ccc2O1`, the max activity was 9.95%.

As for `CO[C@H]1O[C@H](CO)[C@@H](OC(=O)Nc2ccccc2)[C@H](OC(=O)Nc2ccc3c(c2)OCO3)[C@H]1OC(=O)Nc1ccc2c(c1)OCO2`, the max activity was -7.27% [at 1.95 µM].

With `Cc1ccccc1S(=O)(=O)NCC[C@H]1CC[C@H](NC(=O)Nc2cccc(Cl)c2)[C@@H](CO)O1`, the max activity is 13.2%.

With `CO[C@@H]1CN(C)C(=O)c2cc(NC(C)=O)ccc2OC[C@H](C)N(Cc2nccs2)C[C@@H]1C`, the max activity is 24.6%.

For the compound `CC(C)C#Cc1ccc([C@@H]2[C@@H](CO)N(C(=O)c3cccc(F)c3)[C@H]2C#N)cc1`, the max activity is 15.2%.

Turning to `N#C[C@H]1[C@@H](c2ccc(-c3ccc(F)cc3)cc2)[C@H](CO)N1C(=O)Cc1ccccc1`, the max activity was 29.3% [at 8 µM].

`CC(C)NC(=O)N1[C@H](C#N)[C@@H](c2ccc(-c3ccc(F)cc3)cc2)[C@@H]1CO`: the max activity is 21.4% [at 8 µM].

Turning to `N#C[C@@H]1[C@@H](c2ccc(C#Cc3ccc(F)cc3)cc2)[C@H](CO)N1C(=O)C1CCC1`, the max activity was 35.7%.

On to `CO[C@H]1O[C@H](CO)[C@@H](OC(=O)c2ccc(Br)cc2)[C@H](OC(=O)c2cc3ccccc3[nH]2)[C@H]1OC(=O)c1cc2ccccc2[nH]1`, for which the max activity is 39.8%.

Take `CC(C)CC#Cc1ccc2c(c1)O[C@H](CN(C)Cc1ccncc1)[C@H](C)CN([C@@H](C)CO)S2(=O)=O`: the max activity was 25.7%.

As to `C[C@@H]1CN([C@@H](C)CO)S(=O)(=O)c2ccc(C#CC3(O)CCCC3)cc2O[C@@H]1CN(C)C(=O)Nc1cccc(F)c1`, the max activity is 40.2%.

As to `CO[C@H]1CN(C)C(=O)c2cc(NS(=O)(=O)c3cn(C)cn3)ccc2OC[C@H](C)N(C)C[C@@H]1C`, the max activity was -7.09% [at 0.5 µM].

`COc1cccc(NC(=O)N[C@@H]2C=C[C@H](CC(=O)NCc3ccncn3)O[C@H]2CO)c1`: the max activity is 11.5%.

For the compound `CC(C)NC(=O)N(C)C[C@H]1Oc2cc(C#Cc3cccc(F)c3)ccc2S(=O)(=O)N([C@H](C)CO)C[C@H]1C`, the max activity is 32.6%.

Turning to `C[C@H](CO)N1C[C@H](C)[C@@H](CN(C)Cc2ccc(Cl)c(Cl)c2)Oc2ccc(NS(=O)(=O)c3cccs3)cc2CC1=O`, the max activity was 37.8% [at 8 µM].

As to `CO[C@@H]1CN(C)C(=O)c2ccc(NC(=O)NC(C)C)cc2OC[C@@H](C)N(C(=O)NC(C)C)C[C@H]1C`, the max activity was -11.6% [at 2.1 µM].

For the compound `CCCC(=O)Nc1ccc2c(c1)OC[C@H](C)N(CCc1ccccc1)C[C@@H](C)[C@H](OC)CN(C)C2=O`, the max activity is 25.9%.

`O=C(Nc1ccc(Cl)cc1)N[C@@H]1CC[C@@H](CCn2cc(C3(O)CCCC3)nn2)O[C@@H]1CO`: the max activity is 29.6%.

In the case of `C[C@@H]1CN([C@@H](C)CO)C(=O)c2ccccc2-c2ccccc2CO[C@H]1CN(C)CC1CC1`, the max activity is 9.59%.

For the compound `CO[C@@H]1CN(C)C(=O)c2ccc(NC(=O)Nc3cccc(F)c3)cc2OC[C@@H](C)N(C(=O)C2CC2)C[C@H]1C`, the max activity is -12.2% [at 8 µM].

As for `C[C@@H]1CN([C@@H](C)CO)C(=O)c2cc(NC(=O)NC3CCCCC3)ccc2O[C@@H](C)CCCCO[C@@H]1CN(C)Cc1ccc(C(F)(F)F)cc1`, the max activity was 24.6%.

On to `CC(C)CC#Cc1ccc2c(c1)O[C@H](CN(C)Cc1ccccn1)[C@@H](C)CN([C@@H](C)CO)S2(=O)=O`, for which the max activity is 27.1%.

Consider `CC(C)C#Cc1ccc2c(c1)O[C@H](CN(C)Cc1cccnc1)[C@@H](C)CN([C@H](C)CO)S2(=O)=O`, for which the max activity was 44.6%.

In the case of `CCCC(=O)Nc1ccc2c(c1)C(=O)N(C)C[C@@H](OC)[C@@H](C)CN(C)[C@@H](C)CO2`, the max activity was -13% [at 8 µM].

For `Cc1ccc(S(=O)(=O)N(C)C[C@@H]2Oc3c(NC(=O)Nc4ccc(F)cc4)cccc3C(=O)N([C@H](C)CO)C[C@H]2C)cc1`, the max activity was -10.7% [at 1.95 µM].

`C[C@@H]1CN([C@H](C)CO)C(=O)c2cccc(NC(=O)Nc3ccc(F)cc3)c2O[C@H]1CN(C)S(=O)(=O)c1ccc(F)cc1`: the max activity was -11.6% [at 7.5 µM].

On to `C[C@H]1CN([C@@H](C)CO)C(=O)c2cccc(NC(=O)Nc3ccc(C(F)(F)F)cc3)c2O[C@@H]1CN(C)Cc1ccc2c(c1)OCO2`, for which the max activity is 42%.

For the compound `C[C@@H]1CN([C@@H](C)CO)C(=O)c2cccc(NC(=O)Nc3ccc(C(F)(F)F)cc3)c2O[C@H]1CN(C)Cc1ccc2c(c1)OCO2`, the max activity is 34.4% [at 8 µM].

Turning to `C[C@@H]1CN([C@@H](C)CO)C(=O)c2cc(Br)cnc2O[C@H]1CN(C)C(=O)c1ccccc1`, the max activity was 9.74%.

As to `Cc1noc(C)c1NC(=O)N[C@H]1CC[C@@H](CC(=O)Nc2ccc(-c3ccccc3)cc2)O[C@H]1CO`, the max activity is 12.6%.

For `COc1ccc(NC(=O)Nc2ccc3c(c2)C(=O)N([C@@H](C)CO)C[C@@H](C)[C@H](CN(C)Cc2ccccc2)OCCCC[C@@H](C)O3)cc1`, the max activity is 30.9%.

As to `CCCC(=O)Nc1ccc2c(c1)C(=O)N(C)C[C@H](OC)[C@@H](C)CN(Cc1ccccc1)[C@H](C)CO2`, the max activity is 15.3%.

Turning to `O=C(C[C@@H]1C=C[C@@H](NC(=O)CC2CC2)[C@H](CO)O1)NCc1ccc(-c2ccccc2)cc1`, the max activity is -9.84% [at 0.5 µM].

`CO[C@H]1CN(C)C(=O)c2cc(NC(C)=O)ccc2OC[C@H](C)N(CCc2ccccc2)C[C@H]1C`: the max activity was 19.8%.

Consider `CCCN1C[C@H](C)[C@H](OC)CN(C)C(=O)c2cc(NC(=O)c3cccc(F)c3)ccc2OC[C@@H]1C`, for which the max activity is -11.7% [at 1.95 µM].

`C=CCOC(=O)[C@H]1[C@@H]2C(=O)O[C@@H](c3ccccc3)[C@@H](c3ccccc3)N2[C@@H](c2ccc(OCCOC(=O)[C@@H]3C[C@@H]4C(=O)N[C@@H](CC(C)C)C(=O)N4[C@@H]3c3cccc(OCCO)c3)cc2)[C@]12C(=O)Nc1ccccc12`: the max activity was 24.6%.

As to `COc1ccc(-c2ccc([C@H]3[C@@H](C#N)N(C(=O)C4CC4)[C@H]3CO)cc2)cc1`, the max activity was 32.9%.

With `C[C@@H]1CN([C@H](C)CO)C(=O)Cc2cc(NC(=O)c3ccncc3)ccc2O[C@@H]1CN(C)Cc1ccc(-c2ccccc2)cc1`, the max activity was 47.8% [at 35 µM].

For the compound `CO[C@H]1CN(C)C(=O)c2ccc(NS(C)(=O)=O)cc2OC[C@@H](C)N(Cc2ccccn2)C[C@H]1C`, the max activity is -14.3% [at 8 µM].

On to `COCC(=O)Nc1ccc2c(c1)OC[C@@H](C)N(C(=O)c1ccccc1F)C[C@H](C)[C@H](OC)CN(C)C2=O`, for which the max activity is 7.88%.

On to `C[C@@H]1CN([C@H](C)CO)S(=O)(=O)c2ccc(C#CCN(C)C)cc2O[C@H]1CN(C)C(=O)c1ccccc1F`, for which the max activity is 18%.

Consider `CCCN1C[C@@H](C)[C@@H](OC)CN(C)C(=O)c2cc(NC(=O)c3cccc(F)c3)ccc2OC[C@@H]1C`, for which the max activity is -11.8%.

As for `CCCN1C[C@H](C)[C@@H](OC)CN(C)C(=O)c2ccc(NC(=O)CC)cc2OC[C@H]1C`, the max activity was 5.45% [at 1.95 µM].

For `COCC(=O)N1C[C@H](C)[C@@H](OC)CN(C)C(=O)c2cc(NC(=O)NC(C)C)ccc2OC[C@@H]1C`, the max activity is 23.4%.

Turning to `C[C@H](CO)N1C[C@H](C)[C@H](CN(C)S(=O)(=O)c2cccc(F)c2)Oc2ncc(C#CCN(C)C)cc2C1=O`, the max activity was 8.03%.

On to `O=C(C[C@H]1C[C@@H]2c3cc(NC(=O)C4CCC4)ccc3O[C@@H]2[C@@H](CO)O1)NCc1ccc(Cl)cc1`, for which the max activity is -16.5% [at 0.5 µM].

For the compound `C[C@@H]1CN([C@@H](C)CO)C(=O)Cc2cc(NC(=O)c3ccncc3)ccc2O[C@H]1CN(C)Cc1ccc(-c2ccccc2)cc1`, the max activity was 25.3% [at 8 µM].

`C[C@@H]1CN([C@H](C)CO)C(=O)c2cccc(NC(=O)c3ccncc3)c2O[C@H]1CN(C)Cc1ccc(-c2ccccc2)cc1`: the max activity is 36.1% [at 8 µM].

`Cc1cc(C(=O)Nc2cccc3c2O[C@H](CN(C)Cc2ccc(Oc4ccccc4)cc2)[C@@H](C)CN([C@H](C)CO)C3=O)n(C)n1`: the max activity was 41%.

Take `C[C@H]1CN([C@@H](C)CO)C(=O)c2cccc(NS(C)(=O)=O)c2O[C@@H]1CN(C)Cc1ccccc1`: the max activity is -11.4% [at 0.5 µM].

For `C[C@@H]1CN([C@@H](C)CO)C(=O)c2cccc(NC(=O)c3ccncc3)c2O[C@H]1CN(C)Cc1ccc(-c2ccccc2)cc1`, the max activity was 13.2% [at 8 µM].

For the compound `C[C@@H]1CN([C@H](C)CO)C(=O)c2cccc(NC(=O)c3ccncc3)c2O[C@H]1CN(C)Cc1ccc(Cl)c(Cl)c1`, the max activity was 16.6%.

For the origin of these results see PubChem BioAssay AID1224921 (Broad Institute, 2016).
